# The campaign covered roughly 68,000 compounds. About 2,700 (4%) showed an effect of 50% or more. The entries come from a sample that favours strong results as a whole.
# Tested on: Plasmodium berghei
# Assay: Screen against P. berghei liver stage (PbLuc), transformed with Luciferase, at 2uM
# Format: functional, HepG2
# Conditions: tested at 2 uM
row,SMILES,INHIBITION [%]
1,Cc1ccc(CN2CC[C@@H]3[C@@H]2CCN3C(=O)Cc2cccs2)o1,-45.36
2,COc1ccc(-c2cc(C3CCOC3)c(C#N)c(N)n2)cn1 (centres undefined),7.64
3,CC(C)NC(=O)N1CCC[C@H]1C(=O)NCCCc1cccc(F)c1,-22.24
4,CCC(=O)N1CCc2nc(N3CCOCC3)nc(N(C)C)c2CC1,54.62
5,Cc1nocc1C(=O)N1CCc2c(CN(C)C)nn(C)c2C1,51.81
6,Clc1cnccc1N1CCCC2(CCCOC2)C1 (centres undefined),48.73
7,O=C(CC1COCCN1)N1CCCN(C2Cc3ccccc3C2)CC1 (centres undefined),46.02
8,CC(C)C1CN(Cc2nccn2C(C)C)CCC(=O)N1CC1CC1 (centres undefined),-17.17
9,COc1cc(N2C[C@@H]3COC[C@]3(COc3cccnc3)C2)ncn1,-38.72
10,CCCN1CCC(c2nc3ccc(NCc4ccccc4)cn3n2)CC1,54.65
11,CCOCC(=O)N1CCC(c2nccn2CC2CC2)CC1,-1.32
12,CC(C)NC(=O)N1CC(=O)c2sc(Nc3ccc(C#N)cc3)nc2C1,-42.69
13,Cn1c2ncccc2c(=O)n1CC(=O)NCCC1=CCCCC1,54.49
14,COCCN1CCCC2(CCN(c3ncnc(C)c3C)C2)C1=O (centres undefined),24.05
15,NC(=O)N1CCCN(CCCSCc2ccccc2)CC1,-16.28
16,CCC[C@@H]1CN(C(=O)c2c(F)ccc(C)c2Cl)C[C@H]1C(=O)O,2.3
17,CCn1nc(C)c2nc(C(C)C)nc(N3CCC(O)CC3)c21,5.86
18,O=C(NCCN1CCOCC1)c1ccc(-c2ccccc2)[nH]c1=O,40.47
19,CCSc1ccc(C(=O)N2CCC3(CCC(=O)N(C)C3)CC2)s1,-12.89
20,COc1c(CNCc2ccc(C(=O)N3CCCC3)cc2)c(C)nn1C,-36.39
21,CC(Cn1cncn1)NCc1csc2c1CCCC2 (centres undefined),26.75
22,COCC[C@]1(O)CCN(Cc2nc(C)cs2)C[C@H]1C,-9.15
23,Cc1ccc(-c2nc(C3CCN(C(=O)c4ccnn4C)CC3)no2)cn1,10.65

row,SMILES,INHIBITION [%]
1,COCCN(Cc1ccccn1)C(=O)Nc1cccnc1N1CCCC1,-40.03
2,CCS(=O)(=O)c1ccc2oc([C@H]3CCN(Cc4ccccn4)C3)nc2c1,30.4
3,CC(C)c1cc(C(=O)N2CCC3(CC2)c2ccccc2[C@@H](N)[C@@H]3O)cs1,16.28
4,Cn1cccc1C(=O)N1CCO[C@H]2[C@H](OCc3cccnc3)CC[C@@H]21,0.32
5,CNc1cc(C)nc(C2CN(Cc3cncs3)CCO2)c1 (centres undefined),-29.68
6,Cc1nc(C(C)C)sc1C(C)N(C)C(=O)c1ccc(=O)n(C)c1 (centres undefined),-11.76
7,COc1ccc(C[C@H]2CNCC[C@@H]2OC)cc1,18.65
8,O=C1CSC(c2ccncc2)c2c[nH]nc2N1 (centres undefined),76.13
9,c1coc(CN2CCC(c3ccc4c(c3)OCO4)CC2)c1,-8.85
10,CCc1ncc(C(=O)NCCNC(=O)Cc2ccc(F)cc2)s1,61.99
11,Cc1cnc(C2(C)CCN(Cc3csc(C)n3)CC2)s1,19.47
12,Cc1cc(CNCc2c(C(C)C)nn(C)c2N2CCOCC2)no1,22.16
13,CN(Cc1noc(C2CC2)n1)C1CCN(Cc2nc(C3CC3)no2)C1 (centres undefined),27.89
14,O=C(CNC(=O)c1ccccc1I)NCc1ccccc1F,-20.75
15,CCS(=O)(=O)NCc1nc(C)cc(N2CCCCC2)n1,19.12
16,Cc1ccc(CN2CCOC3(CCN(C(=O)C4CCOC4)CC3)C2)cc1 (centres undefined),69.37
17,CCOc1ccc(NC2CCN(C3CC3)C2=O)cn1 (centres undefined),-13.8
18,CCn1c(SCC(N)=O)nnc1C(C)NC(=O)c1ccc(Cl)cc1 (centres undefined),11.4
19,CCC1CC(=O)NCc2nc3sc(C)cn3c21 (centres undefined),-18.57
20,COc1ccc(OC)c(C2CCN(C(=O)C3CCS(=O)(=O)CC3)C2)c1 (centres undefined),-18.57
21,O=C(NC1CCC(O)CC1)c1ccc2nc(-c3ccccc3)cn2c1 (centres undefined),2.17
22,CN(C)S(=O)(=O)N1C[C@H]2CC[C@@H](C1)N(Cc1ccc3nsnc3c1)C2,22.22
23,Cc1noc(C)c1CN1CC2(CCCCN2c2cncnc2)CC1=O (centres undefined),50.32

row,SMILES,INHIBITION [%]
1,Cn1c(N2CCOCC2)nc2cc(C(=O)N3CC(O)CO3)ccc21 (centres undefined),-23.4
2,Cn1c(=O)n(C)c2cc(C3SCC(=O)Nc4ccsc43)ccc21 (centres undefined),74.91
3,Cc1cc(C2CCCN2C(=O)CN2C(=O)OC(C)(C)C2=O)on1 (centres undefined),40.83
4,COc1ccc(-c2c(C)nn3c(=N)c(C#N)n[nH]c23)cc1OC,1.04
5,CCc1noc(CNc2ccc(C(=O)N3CCCC3)cc2C)n1,24.15
6,NC(=O)CCn1cc(CNCCCc2csc(N)n2)c2ccccc21,37.15
7,O=C(Nc1cc(CSCCO)ccn1)c1ccc(Cl)o1,-32.88
8,CC(=O)N1CCN(Cc2nccs2)CC2(CC(=O)N(C)C2)C1 (centres undefined),26.01
9,Cc1ccccc1-n1c(C)cc(C(=O)N2CCn3c(C)nnc3C2)c1C,-61.5
10,Cc1c(C(C)NC2CCN(C(C)C)CC2)cnn1-c1ccc(F)cc1F (centres undefined),14.82
11,CC(C)c1sc(Cl)nc1C(=O)N1CCN(c2ccccn2)CC1,20.42
12,Cc1c[nH]cc1C(=O)N1CCN(CCc2cccs2)CC1,-14.3
13,COCC(=O)NCc1cccc(Br)c1,0.26
14,c1ccc(-c2nnc(CNCCn3cccn3)o2)cc1,51.32
15,CC(C)c1n[nH]c(C2CN(C(=O)c3cc4c(s3)CCC4)CCO2)n1 (centres undefined),10.53
16,CC1CCN(S(=O)(=O)N2CCC(Oc3cnccn3)CC2)CC1,52.82
17,O=C(NCCN1CCOC1=O)c1ccc2sccc2c1,61.27
18,O=C(N1CCOCC1)[C@@]12CCO[C@@H]1CCN(CC1CCCC1)C2,-55.42
19,CN1CCc2ccc(NCc3cscn3)cc2C1=O,36.28
20,CCn1nc(C)c2ncnc(N3CCCC(C)C3)c21 (centres undefined),73.48
21,CCn1nc(C)c(NC(=O)CN2CCN(C(C)=O)CC2)c1C,53.77
22,Cc1cc(N2CCOC(C(F)(F)F)C2)nc(-c2ccccc2O)n1 (centres undefined),-43.28
23,CCNC(=O)C(C)NC(=O)Nc1ccccc1Cl (centres undefined),12.43

# Source: ChEMBL document CHEMBL4513216, “Probing the Open Global Health Chemical Diversity Library for Multistage-Active Starting Points for Next-Generation Antimalarials” (ACS Infect Dis, 2020)
